Results published in PubChem BioAssay (NCATS).
A number with no mark means an inactive call. Records with an inconclusive call do not appear. A call without a number means that no potency is given here. The source made the active and inactive calls. Unless noted, calls follow the shape of the dose curve; as a rule, active = well fitted curve in the direction sought with a large enough effect; inconclusive = small, poorly fitted or top-dose-only effect, or another doubt; inactive = no such curve, though single readings can be large; an effect the other way counts as inactive or inconclusive.

Columns and labels:
[1] = Validation qHTS assay for inhibitors of Activation Induced Cytidine Deaminase (AID): UDG Counterscreen signal (AID 1347427)
How it was run: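 Fluorescence at 560 nm excitation, 665 nm emission reports UDG signal after 250 mM NaOH (2x) addition and 30 min. Enzymes (AID 1 uM, UDG 2 U/mL, at 4/3x) preincubated 10 min with compound, then 4 h with 4x 250 nM DJC20/DJC23 substrate at room temperature.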

[2] = biological target: Single-stranded DNA cytosine deaminase (Homo sapiens) (UniProt Q9GZX7); experiment: Validation qHTS assay for inhibitors of Activation Induced Cytidine Deaminase (AID): AID signal (AID 1347429)
Single-stranded DNA cytosine deaminase (Homo sapiens), sequence (Q9GZX7 whole entry, looked up): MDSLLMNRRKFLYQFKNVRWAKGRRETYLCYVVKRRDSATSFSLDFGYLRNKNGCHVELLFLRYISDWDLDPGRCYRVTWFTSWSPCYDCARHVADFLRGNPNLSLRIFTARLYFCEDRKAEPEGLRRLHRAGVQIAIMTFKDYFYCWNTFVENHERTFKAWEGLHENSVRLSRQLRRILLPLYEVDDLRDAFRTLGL
How it was run: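 Compounds (up to 114 uM final) are tested against AID plus UDG using DJC20/DJC23 FRET substrate. Reactions incubate 4 hr at room temperature, receive NaOH for 30 min, and are read at Ex 540/Em 590 nm.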

[3] = Primary qHTS for small molecule stabilizers of the endoplasmic reticulum resident proteome: Secreted ER Calcium Modulated Protein (SERCaMP) assay (AID 1508630)
How it was run: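 The SH-SY5Y reporter protocol was run at 3 concentrations up to 38.3 uM (primary) or 11 concentrations (follow-up): 16 h compound, 100 nM thapsigargin for 4 h, then extracellular luciferase luminescence.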

[4] = biological target: Calcium and integrin-binding protein 1 (Homo sapiens) (UniProt Q99828); experiment: Primary qHTS for Identification of Calcium Integrin Binding Protein 1 (CIB1) Competitor (AID 1508620); also: potency is read from the fitted curve at half-maximal effect
Calcium and integrin-binding protein 1 (Homo sapiens), sequence (Q99828 whole entry, looked up): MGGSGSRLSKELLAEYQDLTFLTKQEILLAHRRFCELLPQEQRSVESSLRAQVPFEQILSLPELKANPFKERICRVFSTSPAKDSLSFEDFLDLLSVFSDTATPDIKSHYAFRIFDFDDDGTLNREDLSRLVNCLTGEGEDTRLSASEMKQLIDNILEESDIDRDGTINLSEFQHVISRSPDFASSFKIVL
How it was run: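 Fluorescence polarization competition: CIB1-GST (1 uM final) preincubated with compound 15 min at room temperature, then FITC-labeled alphaIIb peptide (100 nM final) added for another 15 min. Polarization read at Ex 480/Em 540.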

[5] = biological target: Cytochrome P450 2D6 (Homo sapiens) (UniProt P10635); experiment: Cytochrome P450 family 2 subfamily D member 6 (CYP2D6) small molecule antagonists: luciferase biochemical (cell-free) qHTS assay (AID 1645840; active = well fitted curve in the direction sought with a large enough effect in the repeat runs; an effect the other way counts as inactive or inconclusive; also: nearly all actives have a fitted effect of over 55% in size; also: potency is read from the fitted curve at half-maximal effect)
Cytochrome P450 2D6 (Homo sapiens), sequence (P10635 whole entry, looked up): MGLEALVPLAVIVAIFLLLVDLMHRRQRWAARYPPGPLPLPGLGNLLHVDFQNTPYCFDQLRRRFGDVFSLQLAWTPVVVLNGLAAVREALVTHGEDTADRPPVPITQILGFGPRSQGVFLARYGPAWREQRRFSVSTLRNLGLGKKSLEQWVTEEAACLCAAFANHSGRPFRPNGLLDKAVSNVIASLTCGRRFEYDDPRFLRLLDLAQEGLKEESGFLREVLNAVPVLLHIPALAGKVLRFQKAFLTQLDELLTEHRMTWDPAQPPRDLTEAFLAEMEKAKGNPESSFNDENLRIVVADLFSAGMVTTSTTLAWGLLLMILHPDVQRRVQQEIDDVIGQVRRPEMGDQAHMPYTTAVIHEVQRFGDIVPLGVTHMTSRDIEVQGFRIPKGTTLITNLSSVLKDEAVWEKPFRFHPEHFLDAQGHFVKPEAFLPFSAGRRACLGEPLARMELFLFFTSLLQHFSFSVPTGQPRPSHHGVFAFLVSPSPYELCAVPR
How it was run: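 P450-Glo CYP2D6 system: proluciferin substrate converted by enzyme to luciferin, read by luminescence proportional to activity. Enzyme-substrate mix with compound 10 min at room temperature, then NADPH regeneration 1 h before detection reagent.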

[6] = Counterscreen qHTS for small molecule stabilizers of the endoplasmic reticulum resident proteome: GLuc-NoTag assay (AID 1508627); also: series mostly up to about 76 µM
How it was run: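 Secreted GLuc lacking the SERCaMP modification is measured in SH-SY5Y cells exposed to compound for 19 h and then to thapsigargin (100 nM, 4 h) to deplete ER calcium; hits retested at 11 concentrations, up to 76.6 uM.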

[7] = Confirmatory qHTS for small molecule stabilizers of the endoplasmic reticulum resident proteome: Secreted ER Calcium Modulated Protein (SERCaMP) assay (AID 1508628); also: nearly all actives have a fitted effect of over 40% in size; also: potency is read from the fitted curve at half-maximal effect
How it was run: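 GLuc-SERCaMP-expressing SH-SY5Y cells, pretreated 16 h with compound, are challenged with thapsigargin to empty ER calcium stores; after 4 h, coelenterazine is added directly to the medium and luminescence is imaged.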

[8] = Cell Viability qHTS for small molecule stabilizers of the endoplasmic reticulum resident proteome (AID 1508629); conditions: cell viability counter-screen, 100 nM thapsigargin for final 4 h;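 also: human SH-SY5Y neuroblastoma cells carrying the GLuc-SERCaMP reporter; compound exposure about 46 h in total before the viability read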
[9] = Primary qHTS for inhibitors of La Crosse Virus (LACV) - induced cell death in SH-SY5Y cells (AID 1508616);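 also: top concentration of the series differs between compounds; higher means more rescue of cells from virus-induced death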
How it was run: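 Screening measures cell viability in LACV-infected SH-SY5Y cultures. Compound was added before virus (0.01 MOI), and ATP was detected by luminescence 6 days later.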

[10] = biological target: Calcium and integrin-binding protein 1 (Homo sapiens) (UniProt Q99828); experiment: Validation qHTS for Identification of Calcium Integrin Binding protein 1 (CIB1) Competitor (AID 1508618)
How it was run: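 CIB1-GST (1 uM final) in 5 mM HEPES pH 7.4, 125 mM NaCl, 5 mM CaCl2, 0.01% Tween20 was preincubated 15 min at room temperature with compound (up to 114 uM), then FITC-alphaIIb peptide (100 nM) added for 15 min; fluorescence polarization read.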

[11] = biological target: Papain (Carica papaya) (UniProt P00784); experiment: Primary qHTS assay for inhibitors of the protease papain (AID 1645873);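 also: papain turnover of Z-FR-AMC read as the AMC fluorescence gain over 10 min; series mostly up to about 50 µM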
Papain (Carica papaya), sequence (P00784 whole entry, looked up): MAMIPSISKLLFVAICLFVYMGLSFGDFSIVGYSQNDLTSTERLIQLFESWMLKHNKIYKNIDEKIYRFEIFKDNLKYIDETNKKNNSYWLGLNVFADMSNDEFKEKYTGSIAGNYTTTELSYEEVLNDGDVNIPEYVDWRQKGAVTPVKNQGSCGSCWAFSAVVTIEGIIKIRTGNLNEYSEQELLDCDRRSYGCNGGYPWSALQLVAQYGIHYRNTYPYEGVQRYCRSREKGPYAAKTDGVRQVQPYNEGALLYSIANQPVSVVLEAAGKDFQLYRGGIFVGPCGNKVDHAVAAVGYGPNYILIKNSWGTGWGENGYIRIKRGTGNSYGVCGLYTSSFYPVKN

[12] = biological target: N-terminal Xaa-Pro-Lys N-methyltransferase 1 (Homo sapiens) (UniProt Q9BV86); experiment: Confirmatory qHTS for Inhibitors of N-terminal methyltransferase 1 (NTMT1): MTaseGlo Assay (AID 1645874); conditions: NTMT1 enzyme, MTase-Glo SAH luminescence; also: potency is read from the fitted curve at half-maximal effect; nearly all actives have a fitted effect of over 65% in size
N-terminal Xaa-Pro-Lys N-methyltransferase 1 (Homo sapiens), sequence (Q9BV86 whole entry, looked up): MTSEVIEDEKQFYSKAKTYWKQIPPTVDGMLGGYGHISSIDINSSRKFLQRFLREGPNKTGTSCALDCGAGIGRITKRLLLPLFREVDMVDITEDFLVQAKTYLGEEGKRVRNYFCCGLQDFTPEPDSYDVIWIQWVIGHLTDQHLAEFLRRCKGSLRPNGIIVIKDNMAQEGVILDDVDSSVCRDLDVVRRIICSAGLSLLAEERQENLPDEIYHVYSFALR
How it was run: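 SPKRIA peptide at 1 uM was methylated by 125 nM NTMT1 using 100 uM SAM over 30 min at room temperature, following a 15 min compound preincubation. Product SAH was detected luminescently.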

[13] = A High-Content qHTS Against Drug Library for the Identification of Small Molecules that Inhibit DYT1 Early Onset Primary Dystonia-Associated Cell Pathology (AID 1645839; calls by dose curve; also: series mostly up to about 46 µM)
How it was run: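 Induced EGFP-delE TorsinA cells are imaged after 48 h of compound treatment. Punctate fusion-protein distribution gives the %pathology value, while nuclei counts flag toxicity. Wild-type EGFP-hTOR1A cells define the normal pattern.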

[14] = biological target: Cytochrome P450 2C9 (Homo sapiens) (UniProt P11712); experiment: Cytochrome P450 family 2 subfamily C member 9 (CYP2C9) small molecule antagonists: luciferase biochemical (cell-free) qHTS assay (AID 1645842; active = well fitted curve in the direction sought with a large enough effect in the repeat runs; an effect the other way counts as inactive or inconclusive; also: nearly all actives have a fitted effect of over 55% in size; also: potency is read from the fitted curve at half-maximal effect)
Cytochrome P450 2C9 (Homo sapiens), sequence (P11712 whole entry, looked up): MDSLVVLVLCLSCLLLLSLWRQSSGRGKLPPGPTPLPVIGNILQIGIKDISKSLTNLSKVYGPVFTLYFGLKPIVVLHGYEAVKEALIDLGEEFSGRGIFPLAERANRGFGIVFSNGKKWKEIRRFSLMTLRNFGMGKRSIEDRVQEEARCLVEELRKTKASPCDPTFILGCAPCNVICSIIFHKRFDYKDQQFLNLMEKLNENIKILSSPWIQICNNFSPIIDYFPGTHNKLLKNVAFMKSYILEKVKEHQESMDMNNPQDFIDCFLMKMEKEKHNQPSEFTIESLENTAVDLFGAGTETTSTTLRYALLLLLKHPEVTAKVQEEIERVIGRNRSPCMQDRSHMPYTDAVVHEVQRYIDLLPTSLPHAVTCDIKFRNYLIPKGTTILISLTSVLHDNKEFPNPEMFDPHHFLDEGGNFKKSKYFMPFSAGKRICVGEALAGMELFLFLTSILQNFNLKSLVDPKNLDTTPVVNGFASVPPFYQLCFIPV
How it was run: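 P450-Glo CYP2C9 system: proluciferin substrate with enzyme in mix containing 0.4% BSA, 10 min at room temperature, then NADPH regeneration solution added and incubated 1 h at 37C. Detection reagent stopped reaction; luminescence read after 20 min as RLU.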

With O=C1O/C(=C/Br)CCC1c1cccc2ccccc12 (stereo not given) the Potency [1] was “inactive”, the Potency [2] was “inactive” and the Potency [3] was “inactive”.
With CCCC(=O)OC[C@@H](OC(=O)CCC)[C@@H](OC(=O)CCC)[C@H](Cn1c2nc(=O)[nH]c(=O)c-2nc2cc(C)c(C)cc21)OC(=O)CCC the Potency [4] was 2.82 µM (active) and the Potency [5] was 7.76 µM (active).
With CC1(C)C[C@@H]1C(=O)N/C(=C\CCCCSC[C@H](N)C(=O)O)C(=O)O the Potency [3] was “inactive”.
In the case of O=C1CN(/N=C/c2ccc(-c3ccc([N+](=O)[O-])cc3)o2)C(=O)N1, the Potency [6] is reported as “inactive”, the Potency [7] is reported as 11.2 µM (active) and the max response [8] is reported as 25.5%.
In the case of C[C@@H](NC(=O)/C(C#N)=C/c1ccc(O)c(O)c1)c1ccccc1, the Potency [1] is reported as “inactive”, the Potency [9] is reported as “inactive” and the Potency [3] is reported as “inactive”.
For CN1[C@@H]2CC[C@H]1CC(OC(c1ccccc1)c1ccccc1)C2 (stereo not given in full), the Potency [4] was “inactive”.
In the case of CCCn1c(=O)c2[nH]c(-c3ccc(OCC(=O)NCCN)cc3)nc2n(CCC)c1=O, the Potency [1] is reported as “inactive”, the Potency [9] is reported as “inactive” and the Potency [3] is reported as “inactive”.
With CN(C)CCCO[C@@H]1[C@H]2OC(C)(C)O[C@H]2O[C@@H]1[C@H](O)CO the Potency [1] was “inactive”, the Potency [9] was “inactive” and the Potency [3] was “inactive”.
With Cc1cn([C@H]2CC(N=[N+]=[N-])[C@@H](CO)O2)c(=O)[nH]c1=O (stereo not given in full) the outcome [10] was “inactive” and the Potency [11] was “inactive”.
For CN=c1nc(-c2ccccc2)n(-c2ccccc2)s1, the Potency [1] was “inactive”, the Potency [2] was “inactive” and the Potency [9] was “inactive”. The Potency [3] was “inactive” and the Potency [12] was 0.851 µM (active).
With CCCCCCCCCCCC(=O)[O][Sn]([CH2]CCC)([CH2]CCC)[O]C(=O)CCCCCCCCCCC the Potency [9] was “inactive”, the Potency [13] was “inactive” and the Potency [5] was “inactive”. For the same molecule, the Potency [14] was “inactive”.
For CN1CCc2cc(O)c(O)cc2C(c2ccccc2)C1 (stereo not given), the Potency [1] was “inactive” and the Potency [9] was “inactive”.
With Cc1ccccc1CNc1ncnc2c1ncn2C1OC(CO)C(O)C1O (stereo not given) the Potency [1] was “inactive”, the Potency [2] was “inactive” and the Potency [9] was “inactive”. The Potency [3] was “inactive”.
With O=C(O)c1ccccc1Nc1cccc(C(F)(F)F)c1 the Potency [9] was “inactive”, the Potency [3] was “inactive” and the Potency [5] was “inactive”. For the same molecule, the Potency [14] was “inactive”.
With CC(COc1ccc(/C=C/c2ccccc2)cc1)[N+](C)(C)C (stereo not given) the Potency [1] was “inactive”, the Potency [9] was “inactive” and the Potency [3] was “inactive”.
In the case of CCCCCCCCCCCCCCCCCC(=O)NCC(COP(=O)([O-])OCC[N+](C)(C)C)OCC (stereo not given), the Potency [1] is reported as “inactive”, the Potency [2] is reported as “inactive” and the Potency [3] is reported as “inactive”.
For COC(=O)[C@H]1[C@H]2C[C@@H]3c4[nH]c5cc(OC)ccc5c4CCN3C[C@H]2C[C@@H](OC(=O)/C=C/c2cc(OC)c(OC)c(OC)c2)[C@@H]1OC, the Potency [4] was “inactive”.
For N#C/C(=C\c1c[nH]c2ccccc12)C(=O)c1ccc(O)c(O)c1, the Potency [1] was “inactive”, the Potency [9] was “inactive” and the Potency [6] was “inactive”. The Potency [7] was 12.6 µM (active).
With CCc1c(C(=O)NCCc2ccc(N3CCCCC3)cc2)[nH]c2ccc(Cl)cc12 the Potency [1] was “inactive”, the Potency [9] was “inactive” and the Potency [3] was “inactive”.
For C=CCN1C(=O)C(CC(C)C)NC1=S (stereo not given), the Potency [14] was 23.9 µM (active).
In the case of CC(C(=O)O)c1ccc2c(c1)[nH]c1ccc(Cl)cc12 (stereo not given), the Potency [9] is reported as “inactive”, the Potency [4] is reported as “inactive” and the Potency [13] is reported as “inactive”. The Potency [5] was “inactive” and the Potency [14] was “inactive”.
In the case of Nc1ccn([C@@H]2O[C@H](CO)[C@@H](O)[C@@H]2O)c(=O)n1, the Potency [11] is reported as “inactive”.
With CC1(C)S[C@@H]2[C@H](NC(=O)[C@H](NC(=O)N3CCN(S(C)(=O)=O)C3=O)c3ccccc3)C(=O)N2[C@H]1C(=O)O the Potency [4] was “inactive”.
For CC1(C)S[C@@H]2[C@H](NC(=O)[C@H](N)c3ccc(O)cc3)C(=O)N2[C@H]1C(=O)O, the Potency [4] was “inactive”.
In the case of CN(C)c1ccc(C(=C2C=CC(=[N+](C)C)C=C2)c2ccccc2)cc1, the Potency [5] is reported as 8.71 µM (active).
In the case of CC(C)NCC(O)COc1cccc2ccccc12 (stereo not given), the Potency [9] is reported as “inactive”, the outcome [10] is reported as “inactive” and the Potency [11] is reported as “inactive”.
In the case of COc1cc(/C=C/C(=O)CC(=O)/C=C/c2ccc(O)c(OC)c2)ccc1O, the Potency [7] is reported as “inactive”.
In the case of Nc1ncnc2c1c(I)cn2[C@@H]1C[C@H](N)[C@@H](O)[C@H]1O, the Potency [1] is reported as “inactive”, the Potency [2] is reported as “inactive” and the Potency [9] is reported as “inactive”. For the same molecule, the Potency [12] was 3.65 µM (active).
With Cc1onc(-c2c(F)cccc2Cl)c1C(=O)N[C@@H]1C(=O)N2[C@@H]1SC(C)(C)[C@@H]2C(=O)O the Potency [4] was “inactive”.
With C=CC(=O)c1ccc(CCCCCC)cc1 the Potency [1] was “inactive”, the Potency [9] was “inactive” and the Potency [3] was “inactive”.
With C[C@H](O)[C@H](O)[C@H]1CNc2nc(N)[nH]c(=O)c2N1 the Potency [4] was “inactive”.
With CN(C)c1nc2c(Br)c(Br)c(Br)c(Br)c2[nH]1 the Potency [9] was “inactive” and the Potency [3] was “inactive”.
With CCCC1(C)C(C#N)(C#N)C1(C#N)C#N the Potency [1] was “inactive” and the Potency [3] was “inactive”.
In the case of C[S+](CC[C@H](N)C(=O)O)C[C@H]1O[C@@H](n2cnc3c(N)ncnc32)[C@H](O)[C@@H]1O (stereo not given in full), the Potency [5] is reported as “inactive”.
In the case of O=C(O)c1cc(=O)c2ccccc2[nH]1, the Potency [9] is reported as “inactive”, the outcome [10] is reported as “inactive” and the Potency [3] is reported as “inactive”. The Potency [11] was “inactive”.
For O=C(O)[C@@H]1C[C@H](C(=O)O)N1, the Potency [1] was “inactive”, the Potency [9] was “inactive” and the Potency [3] was “inactive”.
In the case of CC1(C)[C@@H](O[C@H]2O[C@H](C(=O)O)[C@@H](O)[C@H](O)[C@H]2O[C@@H]2O[C@H](C(=O)O)[C@@H](O)[C@H](O)[C@H]2O)CC[C@]2(C)[C@H]3C(=O)C=C4[C@@H]5C[C@@](C)(C(=O)O)CC[C@]5(C)CC[C@@]4(C)[C@]3(C)CC[C@@H]12, the Potency [4] is reported as “inactive”.
